Values joined by “and” are separate entries in the source; they are usually repeats but may differ in a detail not shown here. Equal values may be shown once. More than one record can exist for a structure, and the calls need not agree. Active and inactive are the calls of the source. Rule for the calls: active = hit-call score of the fitted dose curve at least 0.9, where 1 is the maximum; inactive = score below 0.9.
These compounds were tested against Hypoxia-inducible factor 1-alpha (Homo sapiens) (UniProt Q16665) (assay: ATG_HIF1a_CIS: Attagene CIS-FACTORIAL HepG2 Assay for human Hypoxia Inducible Factor 1 (HIF1A) (AID 2282951)). Conditions: HepG2 Attagene cis-factorial HIF1a reporter transcription; actives raise or lower the signal.
Protocol: ATG_CIS is a cell-based, multiplexed-readout assay that uses HepG2, a human liver cell line, with measurements taken at 24 hours after chemical dosing in a 24-well plate.ATG_HIF1a_CIS is one of 52 assay component(s) measured or calculated from the ATG_CIS assay. It is designed to make measurements of mRNA induction, a form of inducible reporter, as detected with fluorescence intensity signals by Reverse transcription polymerase chain reaction (RT-PCR) and Capillary electrophoresis technology.Data from the assay component ATG_HIF1a_CIS was analyzed into 1 assay endpoint. This assay endpoint, ATG_HIF1a_CIS, was analyzed with bidirectional fitting relative to DMSO as the negative control and baseline of activity. Using a type of inducible reporter, measures of mRNA for gain or loss-of-signal activity can be used to understand the reporter gene at the transcription factor-level as they relate to the gene HIF1A. Furthermore, this assay endpoint can be referred to as a primary readout, because this assay has produced multiple assay endpoints where this one serves a reporter gene function. To generalize the intended target to other relatable targets, this assay endpoint is annotated to the dna binding intended target family, where the subfamily is basic helix-loop-helix protein.
Human liver HepG2 cells are transiently transfected with multiple reporter transcription units (MRTUs) in 6-well plates using FuGene 6 reagent (Roche; 3 ml FuGene/1 mg DNA). The MRTU constructs are regulated by a cis-regulating element (promoter). […] A major difference between the CIS and TRANS system is that in CIS activities of endogenous TFs are measured, whereas the TRANS assay evaluates changes in activities of exogenous, chimeric NR-Gal4 proteins. […] At the end of 24 hour incubation, total RNA was isolated using TriZol reagent (Invitrogen). The isolated RNA is then reverse-transcribed using oligo(dT) primer and Mo-MLV reverse transcriptase (Invitrogen) with DNAse I (Ambion) treatment for 30 min. The one-tenth of the produced cDNA was amplified by PCR using Taq DNA polymerase (Invitrogen) and two reporter sequence-specific primers. The PCR products were fluorescently labeled by primer extension with 6-arboxyfluorescein (6-FAM) 5'-labeled reporter sequence-specific primer (2 min at 95 C, 20 s at 68 C and 10 min at 72 C) and these products were digested with 5U of HpaI (New England Biolabs) for 2h at 37 C. The fragments were purified using Qiaquick PCR columns (Qiagen), analyzed on an ABI 3130xL genetic analyzer (Applied Biosystems) with peak positions identified by using a set of X-rhodamine (ROX)-labeled MapMarker1000 molecular weight standards (BioVentures). The raw capillary electrophoresis data was processed using Attagraph software (Attagene).

Chain of Hypoxia-inducible factor 1-alpha (Homo sapiens) (Q16665 whole entry, looked up): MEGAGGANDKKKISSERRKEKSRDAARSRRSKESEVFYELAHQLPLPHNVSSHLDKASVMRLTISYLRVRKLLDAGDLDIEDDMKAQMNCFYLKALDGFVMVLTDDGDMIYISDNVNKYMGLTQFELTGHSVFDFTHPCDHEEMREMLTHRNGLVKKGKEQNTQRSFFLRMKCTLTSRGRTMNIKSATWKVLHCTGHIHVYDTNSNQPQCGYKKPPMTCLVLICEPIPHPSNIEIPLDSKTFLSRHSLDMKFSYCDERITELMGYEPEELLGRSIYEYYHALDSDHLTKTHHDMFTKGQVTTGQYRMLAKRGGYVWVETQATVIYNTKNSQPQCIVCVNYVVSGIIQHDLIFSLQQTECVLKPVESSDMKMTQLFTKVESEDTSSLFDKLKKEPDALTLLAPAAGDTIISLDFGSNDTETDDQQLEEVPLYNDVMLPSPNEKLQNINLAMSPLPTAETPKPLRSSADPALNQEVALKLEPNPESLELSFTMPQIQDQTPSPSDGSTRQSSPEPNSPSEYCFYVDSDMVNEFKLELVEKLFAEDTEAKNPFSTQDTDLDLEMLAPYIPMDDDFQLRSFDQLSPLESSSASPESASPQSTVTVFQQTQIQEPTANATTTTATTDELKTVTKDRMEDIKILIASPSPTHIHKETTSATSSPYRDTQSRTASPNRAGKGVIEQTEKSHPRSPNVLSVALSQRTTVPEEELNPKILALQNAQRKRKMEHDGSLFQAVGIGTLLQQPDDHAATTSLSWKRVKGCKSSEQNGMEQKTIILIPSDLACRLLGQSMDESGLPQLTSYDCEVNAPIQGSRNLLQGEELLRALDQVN

| Structure (SMILES) | outcome | AC50 |
| --- | --- | --- |
| O=S(=O)(O)C(F)(F)C(F)(F)C(F)(F)C(F)(F)C(F)(F)C(F)(F)F | inactive |  |
| O=C(O)C(F)(F)C(F)(F)C(F)(F)C(F)(F)C(F)(F)C(F)(F)C(F)(F)C(F)(F)C(F)(F)F | inactive | 26.6 µM (active) |
| O=C(O)C(F)(F)C(F)(F)C(F)(F)C(F)(F)C(F)(F)F | inactive | 5.86 µM (active) |
| ClC1=C(Cl)[C@]2(Cl)[C@@H]3[C@@H]4C[C@@H]([C@H]5O[C@@H]45)[C@@H]3[C@@]1(Cl)C2(Cl)Cl | inactive |  |
| ClC(Cl)=C(c1ccc(Cl)cc1)c1ccc(Cl)cc1 | inactive | 169 µM (active) |
| CC(C)C(=O)OCC(C)(C)C(OC(=O)C(C)C)C(C)C (stereo not given) | inactive |  |
| CN(C)c1nc(=O)n(C2CCCCC2)c(=O)n1C | inactive |  |
| Cc1cc2c3c(c1)C(c1ccccc1)=N[C@@H](NC(=O)c1ccncc1)C(=O)N3CC2 |  | 72.4 µM (active) |
| Nn1cnnc1 | inactive |  |
| c1ccc(-c2ccccc2)cc1 | inactive |  |
| Clc1ccc(Cl)cc1 | inactive | 5.24 µM (active) |
| C=CC(N)=O |  | 26 µM (active) |
| CC1=C2C[C@H]3[C@@H](CC=C4C[C@@H](O)CC[C@@]43C)[C@@H]2CC[C@]12O[C@@H]1C[C@H](C)CN[C@H]1[C@H]2C | inactive |  |
| CC#Cc1cc(C)nc(Nc2ccccc2)n1 | inactive |  |
| O=NN(c1ccccc1)c1ccccc1 | inactive |  |
| CCCCCCOC(=O)c1ccccc1C(=O)OCCCCCC | inactive |  |

| Structure (SMILES) | outcome | AC50 |
| --- | --- | --- |
| CCOC(=O)C(O)(c1ccc(Cl)cc1)c1ccc(Cl)cc1 |  | 0.000836 µM (active) |
| N#Cc1ccc(N(CC(N)=O)CC(F)(F)F)cc1C(F)(F)F | inactive |  |
| CCC(=O)O[C@H]1CC[C@H]2[C@@H]3CCC4=CC(=O)CC[C@]4(C)[C@H]3CC[C@]12C | inactive | 100 µM (active) and 122 µM (active) |
| O=S(=O)(O)C(F)(F)C(F)(F)C(F)(F)C(F)(F)F | inactive |  |
| Oc1c(Cl)c(Cl)c(Cl)c(Cl)c1Cl | inactive | 3.43 µM (active) and 20.6 µM (active) |
| Cc1cccc([N+](=O)[O-])c1 |  | 181 µM (active) |
| CCC(C)(CC)c1cc(NC(=O)c2c(OC)cccc2OC)on1 |  | 8.77 µM (active) |
| O=C(NC(=O)c1c(F)cccc1F)Nc1cc(Cl)c(OC(F)(F)C(F)F)c(Cl)c1 | inactive |  |
| Nc1ccc(-c2ccc(N)cc2)cc1 | inactive |  |
| CCCCCCCCOC(=O)c1ccccc1C(=O)OCCCCCCCC |  | 40.1 µM (active) |
| COc1ccc(O)c(C(C)(C)C)c1 |  | 52.6 µM (active) |
| Clc1ccc(C(c2ccccc2Cl)C(Cl)(Cl)Cl)cc1 (stereo not given) | inactive | 18.4 µM (active) |
| CCOP(=S)(OCC)SCSC(C)(C)C | inactive |  |
| Cc1ccccc1[N+](=O)[O-] | inactive |  |
| NS(=O)(=O)C(F)(F)C(F)(F)C(F)(F)C(F)(F)C(F)(F)C(F)(F)C(F)(F)C(F)(F)F | inactive | 8.26 µM (active) |
| c1cc2ccc3cccc4ccc(c1)c2c34 | inactive |  |

— PubChem BioAssay (EPA / NIEHS)
